Measurements from PubChem BioAssay (Tox21).
Inconclusive results are not listed. Calls of active or inactive are those of the source. The call rests on the fitted dose curve; in most records, active means well fitted curve in the direction sought with a large enough effect in the repeat runs; inconclusive means weak or mixed curves; inactive means no such curve, though single readings can be large; an effect the other way counts as inactive or inconclusive.

Legend:
[1] = A CellTox Green Cytotoxicity Assay to monitor cytotoxicity in HEK293 cells - 24 hour (AID 1224875); settings: CellTox Green fluorescence; series mostly up to 76.8 µM; further: nearly all actives have a fitted effect of over 45% in size
In short: (§1)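 Cells (HEK293, 600/well) and dye reagent are dispensed together. After 5 h at 37 C, 23 nL compound is pinned in. Plates stay at 37 C for 40 h with fluorescence read at 0h, 8h, 16h, 24h, 32h and 40h.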

[2] = A CellTox Green Cytotoxicity Assay to monitor cytotoxicity in HepG2 cells - 16 hour (AID 1224876); settings: CellTox Green fluorescence; series mostly up to 76.8 µM; further: nearly all actives have a fitted effect of over 45% in size; further: potency means the concentration at half of the fitted maximal effect
In short: (§2)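 Cells and non-lytic dye reagent are dispensed together (600 HepG2 cells/well) and incubated 5 h before DMSO compound transfer. Kinetic fluorescence is then recorded in the same wells during 40 h at 37 C.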

[3] = qHTS RealTime-Glo MT Cell Viability Assay in HepG2 cells - 32 hour (AID 1224877); settings: RealTime-Glo luminescence; series mostly up to 76.8 µM; further: nearly all actives have a fitted effect of over 55% in size; further: potency means the concentration at half of the fitted maximal effect
In short: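 Cells + NanoLuc/prosubstrate dispensed (600 cells/well) → 5 h at 37 C/5% CO2 → compounds in DMSO transferred → 40 h incubation at 37 C, luminescence read at 0, 8, 16, 24, 32, 40 h.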

[4] = A CellTox Green Cytotoxicity Assay to monitor cytotoxicity in HepG2 cells - 24 hour (AID 1224878); settings: CellTox Green fluorescence; series mostly up to 76.8 µM; further: nearly all actives have a fitted effect of over 45% in size; further: potency means the concentration at half of the fitted maximal effect
In short: as §2

[5] = A CellTox Green Cytotoxicity Assay to monitor cytotoxicity in HepG2 cells - 40 hour (AID 1224879); settings: CellTox Green fluorescence; series mostly up to 76.8 µM; further: nearly all actives have a fitted effect of over 40% in size; further: potency means the concentration at half of the fitted maximal effect
In short: as §2

[6] = qHTS RealTime-Glo MT Cell Viability Assay in HEK293 cells - 0 hour (AID 1224880); settings: RealTime-Glo luminescence; series mostly up to 76.8 µM; further: nearly all actives have a fitted effect of over 45% in size; further: potency means the concentration at half of the fitted maximal effect
In short: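 Real-time viability in HEK293: signal arises when living cells convert a prosubstrate for NanoLuc in the medium, so luminescence tracks viable cell number. Compound (23 nL, DMSO) added 5 h post-seeding; kinetic reads at 0–40 h, 37 C.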

[7] = A CellTox Green Cytotoxicity Assay to monitor cytotoxicity in HEK293 cells - 32 hour (AID 1224881); settings: CellTox Green fluorescence; series mostly up to 76.8 µM; further: nearly all actives have a fitted effect of over 40% in size
In short: as §1

[8] = A CellTox Green Cytotoxicity Assay to monitor cytotoxicity in HepG2 cells - 0 hour (AID 1224882); settings: CellTox Green fluorescence; series mostly up to 76.8 µM; further: nearly all actives have a fitted effect of over 35% in size
In short: as §2

[9] = A CellTox Green Cytotoxicity Assay to monitor cytotoxicity in HepG2 cells - 32 hour (AID 1224883); settings: CellTox Green fluorescence; series mostly up to 76.8 µM; further: nearly all actives have a fitted effect of over 50% in size; further: potency means the concentration at half of the fitted maximal effect
In short: as §2

[10] = A CellTox Green Cytotoxicity Assay to monitor cytotoxicity in HEK293 cells - 8 hour (AID 1224884); settings: CellTox Green fluorescence; series mostly up to 76.8 µM; further: nearly all actives have a fitted effect of over 35% in size
In short: as §1

Measured: Potency

CN1CC[C@H](c2c(O)cc(O)c3c(=O)cc(-c4ccccc4Cl)oc23)[C@H](O)C1
active: [4] 0.268 µM | [5] 0.239 µM | [9] 0.213 µM
inactive: all other assays above

CC1(C)[C@H]2CC[C@]1(C)C(=O)C2
inactive: all assays above

C=C1CC[C@H]2O[C@]2(C)CC[C@@H]2[C@@H]1CC2(C)C
inactive: all assays above

CC1=CC[C@@H](C(C)(C)O)CC1
inactive: all assays above

CSc1nnc(C(C)(C)C)c(=O)[nH]1
inactive: all assays above

Nc1c(Br)cc([N+](=O)[O-])cc1Br
inactive: all assays above

Clc1ccc2c(Cl)ccnc2c1
inactive: all assays above

CC1CCC(C(C)(C)O)CC1 (centres undefined)
inactive: all assays above

Cn1ccnc1
inactive: all assays above

O=C(c1ccccc1)c1ccc(Cl)cc1
inactive: all assays above

CCN(CC)c1ccc(C=O)c(O)c1
inactive: all assays above

CC(C)(C)C1=CC(=O)C(C(C)(C)C)=CC1=O
inactive: all assays above

Cc1ccc(C=O)cc1
inactive: all assays above

Oc1ccc(C2(c3ccc(O)c(C4CCCCC4)c3)CCCCC2)cc1C1CCCCC1
inactive: [1] | [7] | [8] | [10]
active: [2] 34.7 µM | [3] 34.7 µM | [4] 34.7 µM | [5] 24.5 µM | [6] 49 µM | [9] 34.7 µM

C=CC(C)(C)O
inactive: all assays above

[Cl][Dy]([Cl])[Cl]
not listed: [10]
inactive: all other assays above

C=COCCCC
not listed: [5] | [6] | [7]
inactive: all other assays above

C=C(C)C1CCC(C)CC1O (centres undefined)
not listed: [5] | [6]
inactive: all other assays above

COc1ccc(OC)c(N=Nc2c(O)ccc3ccccc23)c1
not listed: [5] | [9]
inactive: all other assays above

CC/C=C\C/C=C\C/C=C\CCCCCCCC(=O)OC
not listed: [5]
inactive: all other assays above

Brc1cc(Br)cc(Br)c1
not listed: [5]
inactive: all other assays above

Oc1cccc2c(O)cccc12
not listed: [5]
inactive: all other assays above
